Rows were chosen to be rich in hits. Some 21% of all compounds tested hit in one or more screens of this group.
Pf growth 48h: inhibits P. falciparum growth in the first generation, 48 h. P. falciparum luciferase growth in erythrocytes, 48 h. Potency, µM (doses to about 28.7 µM), for the others: at the highest dose activity change, negative = inhibition, usual class: inhibitors. hit rate 5.9% among 310,000; also: potency is read from the fitted curve at half-maximal effect; % is scaled to controls: 0 for no effect and ±100 for the full control effect
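Luciferase-expressing parasites in RBCs, 2% Hct / 0.1% parasitemia final; RPMI 1640 + 0.5% Albumax; 37 C, 5% CO2, one generation; luminescence read-out, lower signal = inhibition.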
Shiga toxin inh: Shiga toxin inhibition; hit rate 9.2% among 290,000; Vero cells, Shiga toxin protein synthesis inhibition reporter; inhibition, % at 38.7 µM; in the data active = inhibition mostly above about 28%, no sharp cut-off; inactive = mostly below about 43%; also: 0% is about no effect
Pf growth 96h: P. falciparum growth inhibition at 96 hours. P. falciparum luciferase reporter growth, 96 h. Potency, µM (highest dose often 28.7 µM), for inactives: at the top dose activity change, negative = inhibition, hits mostly inhibitors. hit rate 6.9% among 320,000. AID 504834; also: potency is read from the fitted curve at half-maximal effect; % is scaled to controls: 0 for no effect and ±100 for the full control effect
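Parasite growth measured via integrated firefly luciferase reporter in P. falciparum. Infected erythrocytes at 2% hematocrit, 0.05% parasitemia final were treated 96 hours at 37 C under 5% CO2, and luminescence was read.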
NS1 function inh: influenza NS1 inhibition | hit rate 0.4% among 270,000 | Potency, µM (highest dose often 46.1 µM), inactives show top-dose activity, positive = more growth; calls by dose curve; also: potency is read from the fitted curve at half-maximal effect; actives are rising curves; nearly all actives have a fitted effect of over 50% in size
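Read-out: OD600 growth recovery of NS1-expressing budding yeast. Cells grown overnight at 30C in -URA glucose medium, washed, resuspended and diluted 1:100 in 2% galactose assay medium, pH 6.0. Same strain lacking NS1 served as positive control.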
CHX counter: counter-screen hit for Shiga toxin inhibitors, cycloheximide; cell reporter, cycloheximide protein synthesis inhibition counterscreen; max response, %; hit rate 12% among 300,000; in the data active = max response mostly above about 13%, no sharp cut-off; inactive = mostly below about 14%; also: read at 38.3 µM for the half of the compounds with a filed dose; 0% is about no effect
* hit, by the source's call; [ ] = remark or other dose. Unless noted, calls follow the shape of the dose curve; as a rule, active = well fitted inhibition curve with a large enough effect; inconclusive = small, poorly fitted or top-dose-only effect, or another doubt; inactive = no such curve, though single readings can be large or run the other way.

CC(NC(=O)c1nn(C)c(=O)c2ccccc12)c1ccc(F)cc1 (configuration not stated) was read as Pf growth 48h inconclusive, Shiga toxin inh -22.6, Pf growth 96h inactive, NS1 function inh -51.7% and CHX counter -2.5.
COc1ccc(-n2cc(CNCCN3CCOC3=O)c(-c3ccccc3Cl)n2)cc1 was read as Pf growth 48h -6.6%, Shiga toxin inh -3.8, Pf growth 96h inconclusive, NS1 function inh 0.1% and CHX counter -2.2.
For CCn1c(CNC(=O)c2ccc(Cl)cc2)nnc1SCC(=O)NC1=NCCS1 the results were Pf growth 48h 4.3%, Shiga toxin inh -8.0, Pf growth 96h 8.28µM*, NS1 function inh 6.0% and CHX counter -3.5.
For C/C(=N\NC(=S)NC(C)C)c1cccc([N+](=O)[O-])c1 the results were Pf growth 48h -16.3%, Shiga toxin inh -0.7, Pf growth 96h inconclusive, NS1 function inh 4.7% and CHX counter -1.3.
Screening O=C(Nc1cccc(O)c1)c1ccc([N+](=O)[O-])cc1Cl returned Pf growth 48h 272.2%, Shiga toxin inh 60.9*, Pf growth 96h -25.0% and CHX counter 31.7*.
For COc1cccc(CNC(=O)CN2C(=O)COc3ccc(S(=O)(=O)N4CCCCC4)cc32)c1 the results were Pf growth 48h -29.6%, Shiga toxin inh 10.7, Pf growth 96h inconclusive, NS1 function inh 2.4% and CHX counter -2.1.
For S=C(Nc1ccccn1)NC1CCCC1 the results were Pf growth 48h -5.4%, Shiga toxin inh -4.7, Pf growth 96h 13.7%, NS1 function inh -10.4% and CHX counter 7.1.
`Cc1cccc(C)c1N1C(=O)c2ccccc2C1=O` gave Shiga toxin inh 20.6, Pf growth 96h inconclusive, NS1 function inh 12.1% and CHX counter -3.3.
Screening CCCC(C)C(=O)Nc1ccc2c(c1)OCCO2 (configuration not stated) returned Pf growth 48h 73.7%, Shiga toxin inh 85.8*, Pf growth 96h -5.4%, NS1 function inh 4.6% and CHX counter 50.2*.
`COc1ccc(C(=O)NC(=S)Nc2cc(C)ccn2)cc1[N+](=O)[O-]` gave Pf growth 48h 30.5%, Shiga toxin inh -8.2, Pf growth 96h 4.65µM*, NS1 function inh 16.0% and CHX counter 6.7.
Screening C=CCN(CC=C)S(=O)(=O)c1ccc(NC(=S)NC(=O)c2ccc(-c3ccccc3)cc2)cc1 returned Pf growth 48h 1.47µM*, Shiga toxin inh 20.1, NS1 function inh -0.4% and CHX counter 4.5.
`Fc1ccc(OCCCn2ccnc2)cc1` gave Pf growth 48h -1.1%, Shiga toxin inh -7.1, Pf growth 96h inconclusive, NS1 function inh 0.2% and CHX counter 1.4.
`O=C(CCCNS(=O)(=O)c1cccc2nsnc12)NCc1ccc(Cl)cc1` gave Pf growth 48h inconclusive, Shiga toxin inh -10.0, Pf growth 96h 287.3%, NS1 function inh -7.5% and CHX counter -3.2.
COc1ccc(C(=O)NNC(=O)C23CC4CC(CC(C4)C2)C3)c(OC)c1 was read as Pf growth 48h 10.1%, Shiga toxin inh 41.2, Pf growth 96h 17.5%, NS1 function inh -19.0% and CHX counter 21.1*.
O=C(NNC(=O)c1cncc(Br)c1)c1ccncc1 was read as Pf growth 48h 22.4% and Pf growth 96h 7.1%.
For FC(F)(F)c1ccc(N/N=C/c2cccnc2)nc1 the results were Pf growth 48h inconclusive, Shiga toxin inh 71.0*, Pf growth 96h inconclusive, NS1 function inh -37.2% and CHX counter 40.7*.
Screening O=C(c1ccccc1Nc1ccc(SC(F)F)cc1)N1CCCCCC1 returned Pf growth 48h inconclusive, Shiga toxin inh 7.0, Pf growth 96h inconclusive, NS1 function inh -92.9% and CHX counter -1.1.
O=C(COc1ccc(Cl)cc1)NC1=NN(c2ccccc2)C(=O)C1 was read as Pf growth 48h 7.8%, Shiga toxin inh -3.7, Pf growth 96h 8.28µM*, NS1 function inh inconclusive and CHX counter -3.6.
O=C(NCCc1ccccc1)c1cccc([N+](=O)[O-])c1 was read as Pf growth 48h 110.2%, Shiga toxin inh active, Pf growth 96h 146.3%, NS1 function inh -9.8% and CHX counter 82.2*.
Nc1nonc1NN=C1CCCCC1 was read as Pf growth 48h 26.9%, Shiga toxin inh 77.4, Pf growth 96h 14.0%, NS1 function inh 2.9% and CHX counter 12.2*.
CN(c1ccccc1)c1nc(N)c([N+](=O)[O-])c(Nc2ccccc2F)n1 was read as Pf growth 48h -16.8%, Shiga toxin inh 10.9, Pf growth 96h inconclusive, NS1 function inh 6.6% and CHX counter 19.0*.
Screening O=C(CCC1CCCCC1=O)c1ccccc1 (configuration not stated) returned Pf growth 48h 55.6%, Shiga toxin inh 32.9, Pf growth 96h inconclusive, NS1 function inh 4.9% and CHX counter 17.6.
For CCOC(=O)N1CCC(NC(=O)CSCc2nc(-c3ccc(OCC)cc3)oc2C)CC1 the results were Pf growth 48h 11.7µM*, Shiga toxin inh 8.4, Pf growth 96h -2.2%, NS1 function inh -24.4% and CHX counter 9.6.
CCOCC(=O)Nc1ccc(-c2cn3cccnc3n2)cc1 was read as Pf growth 48h 41.9%, Shiga toxin inh 4.6, Pf growth 96h inconclusive, NS1 function inh -1.1% and CHX counter 16.1.
Screening CCCCCCCCn1c2c(c(=N)c3ccccc31)CCC2 returned Pf growth 48h 12.4%, Shiga toxin inh 22.5, Pf growth 96h -45.3%, NS1 function inh 6.5% and CHX counter 1.1.
Screening CCOC(=O)C1CCN(C(=O)COC(=O)c2ccc(=O)n(Cc3ccccc3)n2)CC1 returned Pf growth 48h 18.3% and Pf growth 96h 29.4%.
O=C(O)CC(c1ccc(Br)cc1)N1Cc2ccccc2C1=O (configuration not stated) was read as Pf growth 48h 29.6%[0.00184 µM], Shiga toxin inh -3.5, Pf growth 96h 3.7%, NS1 function inh -0.9% and CHX counter -3.5.
CC(C)CC(=O)Nc1ccc(-c2cn3cccnc3n2)cc1 was read as Pf growth 48h 39.2%, Shiga toxin inh 87.9*, Pf growth 96h 2.7%, NS1 function inh 2.4% and CHX counter 29.0*.
CC(OC(=O)c1cc(S(=O)(=O)N2CCOCC2)ccc1F)C(=O)NCc1ccc2c(c1)OCO2 (configuration not stated) was read as Pf growth 48h -15.0% and Pf growth 96h -9.1%.
CC1=NN(C(=O)CSCc2ccccc2)C(O)(c2ccc(F)cc2)C1 (configuration not stated) was read as Pf growth 48h -7.6%, Shiga toxin inh -3.1, Pf growth 96h 1.1%, NS1 function inh 3.0% and CHX counter -2.0.
For Nc1ccc(C(=O)N/N=C/c2cn(Cc3ccccc3F)c3ccccc23)cc1 the results were Pf growth 48h -13.5%, Shiga toxin inh 32.6*, Pf growth 96h -4.7%, NS1 function inh -3.1% and CHX counter 18.9*.

Screening results from PubChem BioAssay.
